The other results are listed elsewhere or left out. Unmarked numbers belong to inactive results.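 How the source made its calls: active means activation above the screen-wide mean activation plus 3 SD (cut at about 8% in these data); inactive means the rest.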
Assay: nonspecific BLA reporter activation – CHO NFAT-bla cells, FRET readout, counter-screen for GALR2 agonist project, confirmation (AID 865);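 further: 0% = DMSO with PBS wells and 100% = thapsigargin positive control wells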
Details: beta-lactamase FRET activation, at 5.6 µM, active compounds read high

**Q.** For `Cc1cccc(N2C(=O)NC(=O)/C(=C\c3cnn(-c4ccccc4)c3)C2=O)c1`, which activation is on record?
**A.** 0.39%
